# Reference: the supplement of paper PMC8728848
# Only a selection was taken, and the strongest signals are over-represented in it overall.
# B1: LgFlo1 (Saccharomyces pastorianus), B3IUA8 (protein)
# chain: SGSTQACLPVGSRKNGMNVNFYKYSLQDSTTYSDPQYMAYKYSDTKKLGSVSGQTHLSIYYGPNTAFWNTASWSSDLFGFYTTPTNVTVEMTGYFLPPQTGSYTFKFATVDDSAILSVGGSIAFECCAQEQPPITSTDFTINGIKPWDAATPTDIKGSTYMYAGYYYPIKIVYSNAKALARLPVSVVLPDGTEVNDDFEGYVYSFDDDLSQSNCTIPDPSKHTTS
# Assays:
# Experiment in all cases: glycan array binding signal (z-score within array); higher = stronger binding
# Conditions in all cases: glycan notation: IUPAC condensed, linker removed
# [1] = biological target: Fuc(a1-2)Gal(b1-3)GlcNAc(b1-2)Man(a1-3)[Fuc(a1-2)Gal(b1-3)GlcNAc(b1-2)Man(a1-6)]Man(b1-4)GlcNAc(b1-4)GlcNAc
# Method in brief: (§1)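 From the Consortium for Functional Glycomics database, 3228 arrays were curated, keeping only those whose protein sequence was available. Binding is given as a within-array Z-score averaged across arrays sharing a protein sequence and across linkers. Negative Z-scores can be read as non-binding.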
# [2] = biological target: Fuc(a1-2)Gal(b1-3)GlcNAc(b1-2)Man(a1-3)[Fuc(a1-2)Gal(b1-3)GlcNAc(b1-2)Man(a1-6)]Man(b1-4)GlcNAc(b1-4)[Fuc(a1-6)]GlcNAc
# Method in brief: as §1
# [3] = biological target: Fuc(a1-2)Gal(b1-4)Fuc(a1-3)]GlcNAc(b1-2)Man(a1-3)[Fuc(a1-2)Gal(b1-4)[Fuc(a1-3)]GlcNAc(b1-2)Man(a1-6)]Man(b1-4)GlcNAc(b1-4)GlcNAc
# Method in brief: as §1
# Fuc(a1-2)Gal(b1-4)Glc = biological target: Fuc(a1-2)Gal(b1-4)Glc
# Method in brief: as §1
# [4] = biological target: Fuc(a1-2)Gal(b1-4)GlcNAc(b1-2)Man(a1-3)[Fuc(a1-2)Gal(b1-4)GlcNAc(b1-2)Man(a1-6)]Man(b1-4)GlcNAc(b1-4)[Fuc(a1-6)]GlcNAc
# Method in brief: as §1
# [5] = biological target: Fuc(a1-2)[Gal(a1-3)]Gal(b1-3)GlcNAc(b1-3)GalNAc
# Method in brief: as §1
# [6] = biological target: Fuc(a1-2)[Gal(a1-3)]Gal(b1-4)GlcNAc(b1-2)Man(a1-3)[Fuc(a1-2)[Gal(a1-3)]Gal(b1-4)GlcNAc(b1-2)Man(a1-6)]Man(b1-4)GlcNAc(b1-4)[Fuc(a1-6)]GlcNAc
# Method in brief: as §1
# [7] = biological target: Fuc(a1-2)[Gal(a1-3)]Gal(b1-4)GlcNAc(b1-3)[Fuc(a1-2)[Gal(a1-3)]Gal(b1-4)GlcNAc(b1-6)]GalNAc
# Method in brief: as §1
# [8] = biological target: Fuc(a1-2)[GalNAc(a1-3)]Gal(b1-4)GlcNAc(b1-3)Gal(b1-4)GlcNAc
# Method in brief: as §1
# [9] = biological target: Fuc(a1-2)[GalNAc(a1-3)]Gal(b1-4)GlcNAc(b1-3)[Fuc(a1-2)[GalNAc(a1-3)]Gal(b1-4)GlcNAc(b1-6)]GalNAc
# Method in brief: as §1
# [10] = biological target: Fuc(a1-2)[GalNAc(a1-3)]Gal(b1-4)GlcNAc(b1-6)GalNAc
# Method in brief: as §1
# [11] = biological target: Fuc(a1-2)[GalNAc(a1-3)]Gal(b1-4)[Fuc(a1-3)]GlcNAc
# Method in brief: as §1
# [12] = biological target: Fuc(a1-3)[Gal(b1-4)]GlcNAc
# Method in brief: as §1
# [13] = biological target: Fuc(a1-3)[Gal3S(b1-4)]GlcNAc6S
# Method in brief: as §1
# Gal(a1-3)Gal(b1-3)GlcNAc = biological target: Gal(a1-3)Gal(b1-3)GlcNAc
# Method in brief: as §1
# [14] = biological target: Gal(a1-3)Gal(b1-3)GlcNAc(b1-2)Man(a1-3)[Gal(a1-3)Gal(b1-3)GlcNAc(b1-2)Man(a1-6)]Man(b1-4)GlcNAc(b1-4)GlcNAc
# Method in brief: as §1
# [15] = biological target: Gal(a1-3)Gal(b1-4)GlcNAc(b1-3)GalNAc
# Method in brief: as §1
# Gal(a1-3)GalNAc = biological target: Gal(a1-3)GalNAc
# Method in brief: as §1
# [16] = biological target: Gal(a1-4)Gal(b1-3)GlcNAc(b1-2)Man(a1-3)[Gal(a1-4)Gal(b1-3)GlcNAc(b1-2)Man(a1-6)]Man(b1-4)GlcNAc(b1-4)GlcNAc
# Method in brief: as §1
# [17] = biological target: Gal(b1-3)GlcNAc(b1-2)Man(a1-3)[GlcNAc(b1-4)][Gal(b1-3)GlcNAc(b1-2)Man(a1-6)]Man(b1-4)GlcNAc(b1-4)GlcNAc
# Method in brief: as §1
# [18] = biological target: Gal(b1-3)GlcNAc(b1-3)Gal(b1-4)GlcNAc(b1-2)Man(a1-3)[Gal(b1-3)GlcNAc(b1-3)Gal(b1-4)GlcNAc(b1-2)Man(a1-6)]Man(b1-4)GlcNAc(b1-4)GlcNAc
# Method in brief: as §1
# [19] = biological target: Gal(b1-4)GlcNAc(b1-2)Man(a1-3)[GlcNAc(b1-4)][Gal(b1-4)GlcNAc(b1-2)Man(a1-6)]Man(b1-4)GlcNAc(b1-4)GlcNAc
# Method in brief: as §1
# [20] = biological target: Gal(b1-4)GlcNAc(b1-2)[Gal(b1-4)GlcNAc(b1-6)]Man(a1-6)[Gal(b1-4)GlcNAc(b1-2)Man(a1-3)]Man(b1-4)GlcNAc(b1-4)GlcNAc
# Method in brief: as §1
# [21] = biological target: Gal(b1-4)GlcNAc(b1-3)Gal(b1-4)GlcNAc
# Method in brief: as §1
# Gal6S(b1-4)GlcNAc = biological target: Gal6S(b1-4)GlcNAc
# Method in brief: as §1
# GlcNAc(b1-3)Gal = biological target: GlcNAc(b1-3)Gal
# Method in brief: as §1
# GlcNAc(b1-4)GlcNAc = biological target: GlcNAc(b1-4)GlcNAc
# Method in brief: as §1
# [22] = biological target: GlcNAc6S(b1-3)Gal(b1-4)GlcNAc
# Method in brief: as §1
# [23] = biological target: Neu5Ac(a2-3)Gal(b1-3)GalNAc
# Method in brief: as §1
# [24] = biological target: Neu5Ac(a2-3)Gal(b1-3)GalNAc(b1-3)Gal(a1-4)Gal(b1-4)Glc
# Method in brief: as §1
# [25] = biological target: Neu5Ac(a2-3)Gal(b1-3)GlcNAc(b1-2)Man(a1-3)[GlcNAc(b1-4)][Neu5Ac(a2-3)Gal(b1-3)GlcNAc(b1-2)Man(a1-6)]Man(b1-4)GlcNAc(b1-4)GlcNAc
# Method in brief: as §1
# [26] = biological target: Neu5Ac(a2-3)Gal(b1-3)[Fuc(a1-4)]GlcNAc
# Method in brief: as §1
# Neu5Ac(a2-3)Gal(b1-4)Glc = biological target: Neu5Ac(a2-3)Gal(b1-4)Glc
# Method in brief: as §1
# [27] = biological target: Neu5Ac(a2-3)Gal6S(b1-4)GlcNAc
# Method in brief: as §1
# [28] = biological target: Neu5Ac(a2-3)Gal6S(b1-4)[Fuc(a1-3)]GlcNAc
# Method in brief: as §1
# [29] = biological target: Neu5Ac(a2-3)[Neu5Ac(a2-6)]GalNAc
# Method in brief: as §1
# [30] = biological target: Neu5Ac(a2-6)Gal(b1-4)GlcNAc(b1-2)Man(a1-3)[GlcNAc(b1-4)][Neu5Ac(a2-6)Gal(b1-4)GlcNAc(b1-2)Man(a1-6)]Man(b1-4)GlcNAc(b1-4)GlcNAc
# Method in brief: as §1
# [31] = biological target: Neu5Ac(a2-6)Gal(b1-4)GlcNAc(b1-2)Man(a1-6)[Gal(b1-4)GlcNAc(b1-2)Man(a1-3)]Man(b1-4)GlcNAc(b1-4)GlcNAc
# Method in brief: as §1
# [32] = biological target: Neu5Ac(b2-6)Gal(b1-4)GlcNAc
# Method in brief: as §1
binder,measurement,setting,value
B1,glycan array binding signal (z-score),[1],2.1
same,glycan array binding signal (z-score),[2],3.52
same,glycan array binding signal (z-score),[3],4.98
same,glycan array binding signal (z-score),Fuc(a1-2)Gal(b1-4)Glc,-0.137
same,glycan array binding signal (z-score),[4],0.313
same,glycan array binding signal (z-score),[5],11.9
same,glycan array binding signal (z-score),[6],11.9
same,glycan array binding signal (z-score),[7],2.44
same,glycan array binding signal (z-score),[8],-0.328
same,glycan array binding signal (z-score),[9],1.81
same,glycan array binding signal (z-score),[10],-0.114
same,glycan array binding signal (z-score),[11],0.711
same,glycan array binding signal (z-score),[12],0.072
same,glycan array binding signal (z-score),[13],0.042
same,glycan array binding signal (z-score),Gal(a1-3)Gal(b1-3)GlcNAc,2.47
same,glycan array binding signal (z-score),[14],0.576
same,glycan array binding signal (z-score),[15],-0.146
same,glycan array binding signal (z-score),Gal(a1-3)GalNAc,-0.152
same,glycan array binding signal (z-score),[16],1.89
same,glycan array binding signal (z-score),[17],0.784
same,glycan array binding signal (z-score),[18],-0.078
same,glycan array binding signal (z-score),[19],-0.121
same,glycan array binding signal (z-score),[20],0.549
same,glycan array binding signal (z-score),[21],-0.291
same,glycan array binding signal (z-score),Gal6S(b1-4)GlcNAc,-0.114
same,glycan array binding signal (z-score),GlcNAc(b1-3)Gal,-0.087
same,glycan array binding signal (z-score),GlcNAc(b1-4)GlcNAc,-0.042
same,glycan array binding signal (z-score),[22],-0.317
same,glycan array binding signal (z-score),[23],5.83
same,glycan array binding signal (z-score),[24],-0.329
same,glycan array binding signal (z-score),[25],-0.135
same,glycan array binding signal (z-score),[26],-0.245
same,glycan array binding signal (z-score),Neu5Ac(a2-3)Gal(b1-4)Glc,1.97
same,glycan array binding signal (z-score),[27],-0.229
same,glycan array binding signal (z-score),[28],-0.151
same,glycan array binding signal (z-score),[29],-0.356
same,glycan array binding signal (z-score),[30],-0.203
same,glycan array binding signal (z-score),[31],-0.38
same,glycan array binding signal (z-score),[32],-0.214
